Structures are written as SMILES. Inconclusive results are not listed. Activity calls are given as the source filed them. Unless noted, calls follow the shape of the full dose curve.

The target in assay [1] is Bile acid receptor (Homo sapiens) (UniProt Q96RI1). In words: qHTS assay for small molecule antagonists of farnesoid X receptor signaling (AID 588526). Also: % is scaled to controls: 0 for no effect and ±100 for the full control effect. Summed up:
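Antagonist mode: titrated compounds tested against chenodeoxycholic acid stimulation (normalized to 50 uM CDCA and DMSO) in GeneBLAzer HEK293T cells for 16 h. Beta-lactamase read by CCF4 fluorescence; IC50 from Hill fits.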
Background: qHTS replaces the single test concentration by a dilution series.

Assay [2] shares this target. In words: qHTS assay for small molecule agonists of farnesoid X receptor signaling (AID 588527).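 Also: series mostly up to about 77 µM; 0% = vehicle basal and 100% = reference agonist.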 As to conditions: HEK293T FXR-UAS-bla, beta-lactamase ratio, 16 h; activation: stronger effect = higher value. A digest of the protocol:
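Quantitative HTS used FXR-UAS-bla HEK293T cells with 16 h compound incubation at 37 C. EC50 values came from concentration-response curves normalized to chenodeoxycholic acid.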

The target of assay [3] is Glucocorticoid receptor (Homo sapiens) (UniProt P04150). In words: qHTS assay for small molecule agonists of glucocorticoid receptor signaling (AID 588532; active = well fitted curve in the direction sought with a large enough effect in the signal ratio, with a control signal flat; the % refers to the signal ratio;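 also: 100% = dexamethasone at 0.1 µM and 0% = DMSO only wells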). To be noted: HeLa MMTV-bla, beta-lactamase ratio, agonist, 18 h; activation: stronger effect = higher value, percent of dexamethasone control, DMSO zero. Summed up:
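HeLa GRE-bla reporter cells; 18 h compound exposure at 37 C; 2 h CCF4 loading at room temperature; fluorescence at 460 and 530 nm; EC50 by Hill equation.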

Assay [4] has as its target Peroxisome proliferator-activated receptor delta (Homo sapiens) (UniProt Q03181). In words: qHTS assay for small molecule agonists of peroxisome proliferator-activated receptor delta signaling (AID 588534).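 Also: 0% = DMSO basal wells and 100% = positive control agonist at 10 µM.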 A digest of the protocol:
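Fluorescence from CCF4 substrate cleavage by beta-lactamase reporter, read 2 hrs at RT, measured agonist activity. Compounds were tested with 18 hrs exposure at 37 C. Concentration-response data fitted to Hill equation.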

In assay [5] the target is Vitamin D3 receptor (Homo sapiens) (UniProt P11473). Nature of the assay: qHTS assay for small molecule antagonists of vitamin D receptor signaling (AID 588541).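 Also: receptor activated by calcitriol during compound treatment; series mostly up to about 77 µM; % is scaled to controls: 0 for no effect and ±100 for the full control effect.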 Summed up:
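VDR-UAS-bla HEK293T cells in 2% charcoal-stripped FBS were stimulated with 1-alpha,25-dihydroxyvitamin D3 (3 nM final) plus compound for 16 h at 37 C. The beta-lactamase CCF4 readout was normalized to 50 nM agonist and DMSO, and Hill fits gave IC50.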

Assay [6] has the same target. Nature of the assay: qHTS assay for small molecule agonists of vitamin D receptor signaling (AID 588543).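 Also: 0% = DMSO basal and 100% = reference agonist control.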 A digest of the protocol:
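Reporter cells (HEK293T, VDR-UAS-bla) were seeded in medium with 2% charcoal-stripped serum and incubated 5 h, then compounds in concentration series were added for 16 h at 37 °C. Stimulation was scaled between DMSO basal and 50 nM 1α,25-dihydroxyvitamin D3.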

Assay [7] has as its target Thyroid hormone receptor beta (Homo sapiens) (UniProt P10828). Nature of the assay: qHTS assay for small molecule agonists of thyroid hormone receptor beta signaling (AID 588545). A digest of the protocol:
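Cells (2500/well) were seeded, incubated 4 hrs at 37 C, dosed with a compound series, incubated 18 hrs, loaded with CCF4 dye for 2 hrs at RT, then read for fluorescence. Data were scaled between DMSO (0%) and 10 nM T3 (100%).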

The nature of assay [8]: qHTS assay for small molecule antagonists of retinoid X receptor alpha signaling (AID 588546; active = well fitted inhibition curve with a large enough effect in the signal ratio, with a control signal flat, not every such curve was filed as active; the % refers to the signal ratio;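 also: cells stimulated with 9-cis-retinoic acid as agonist; % is scaled to controls: 0 for no effect and ±100 for the full control effect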). To be noted: HEK293T RXRa-UAS-bla, beta-lactamase ratio, antagonist mode; measured here: W530 green channel, cytotoxicity proxy. A digest of the protocol:
(§1)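 Beta-lactamase reporter inhibition, read as CCF4 fluorescence ratio (ex 405, em 460/530 nm) after 2 h at RT. HEK293T UAS-bla cells, 2500/well, were stimulated with 9-cis-RA at 500 or 100 nM final alongside test compound for 18 h at 37 C.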

Assay [9] addresses Retinoic acid receptor RXR-alpha (Homo sapiens) (UniProt P19793). Described as above. To be noted: HEK293T RXRa-UAS-bla, beta-lactamase ratio, antagonist mode. Summed up:
as §1

Assay [10] deals with Thyroid hormone receptor beta (Homo sapiens) (UniProt P10828). Nature of the assay: qHTS assay for small molecule antagonists of thyroid hormone receptor beta signaling (AID 588547; active = well fitted inhibition curve with a large enough effect in the signal ratio, with a control signal flat, not every such curve was filed as active; the % refers to the signal ratio;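 also: cells stimulated with 0.4 nM T3 agonist during compound exposure; series mostly up to about 77 µM; % is scaled to controls: 0 for no effect and ±100 for the full control effect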). As to conditions: TR-UAS-bla HEK293, beta-lactamase ratio, antagonist mode, 18 h. Summed up: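 TR-UAS-bla GripTite HEK293 cells in 2% charcoal/dextran FBS medium; compounds 0.59 nM to 92 uM with T3 at 0.4nM final, 18 h at 37 C. Beta-lactamase read by CCF4 fluorescence (460/530 nm); Hill fits gave IC50 and efficacy.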
Sequence of Thyroid hormone receptor beta (Homo sapiens) (P10828 whole entry, looked up): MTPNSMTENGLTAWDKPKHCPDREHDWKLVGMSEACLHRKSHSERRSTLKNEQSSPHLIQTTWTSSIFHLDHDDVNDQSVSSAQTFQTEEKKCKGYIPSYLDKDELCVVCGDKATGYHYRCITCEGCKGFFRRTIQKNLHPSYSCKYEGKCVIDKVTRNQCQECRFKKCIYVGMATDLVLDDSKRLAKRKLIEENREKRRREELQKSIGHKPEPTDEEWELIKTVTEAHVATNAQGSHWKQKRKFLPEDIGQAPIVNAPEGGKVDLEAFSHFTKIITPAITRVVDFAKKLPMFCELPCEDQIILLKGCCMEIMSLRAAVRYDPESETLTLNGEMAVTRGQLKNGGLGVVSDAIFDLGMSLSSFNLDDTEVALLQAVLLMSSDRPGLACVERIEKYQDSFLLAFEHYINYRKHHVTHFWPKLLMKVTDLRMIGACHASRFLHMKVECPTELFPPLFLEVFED

Assay [11] is described as follows: qHTS assay for small molecule agonists of the antioxidant response element (ARE) signaling pathway (AID 651741; active = well fitted activation curve with a large enough effect in the signal ratio; the % refers to the signal ratio; also: potency is read from the fitted curve at half-maximal effect; as to activation: % of control where 0% means no effect). A digest of the protocol: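 CellSensor ARE-bla HepG2 cells (2,000/well) carrying ARE-driven beta-lactamase, exposed 16 h at 37 C. LiveBLAzer B/G FRET substrate added for 2 h at room temperature; fluorescence intensity read.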
The nature of assay [12]: qHTS assay for small molecule activators of the p53 signaling pathway (AID 651743; active = well fitted activation curve with a large enough effect in the signal ratio, not every such curve was filed as active; the % refers to the signal ratio; also: series mostly up to about 92 µM; % of control where 0% means no effect). As to conditions: HCT-116 p53RE-bla, beta-lactamase FRET ratio, 16 h; activation: stronger effect = higher value. A digest of the protocol:
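p53RE-bla HCT-116 cells carrying a beta-lactamase reporter under p53 response elements were exposed to compounds for 16 hours at 37 C. Reporter activity read as fluorescence after 2 hours at room temperature with LiveBLAzer B/G FRET substrate.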

Assay [13] can be described thus: qHTS assay for small molecule activators of the nuclear factor-kappa B (NF-kB) signaling pathway (AID 651749; active = well fitted activation curve with a large enough effect in the signal ratio; the % refers to the signal ratio; also: series mostly up to about 77 µM; % of control where 0% means no effect). As to conditions: NF-kB-bla ME-180 cells, beta-lactamase FRET ratio, 16 h; activation: stronger effect = higher value. A digest of the protocol: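 NF-kB-bla ME-180 cells carrying a beta-lactamase reporter under an NF-kB response element, 2,000 cells/well, exposed to compound for 16 hr at 37C; FRET-based beta-lactamase fluorescence read-out of pathway activation.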

Assay [14] in a line: qHTS assay for environmental chemicals that activate the Aryl hydrocarbon Receptor (AhR) signaling pathway (AID 651777; active = well fitted curve in the direction sought with a large enough effect; an effect the other way counts as inactive or inconclusive; also: % of control where 0% means no effect; nearly all actives have a fitted effect of over 15% in size). As to conditions: 1A2-DRE human hepatoma cells, luciferase, 24 h; activation: stronger effect = higher value. Summed up:
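Measured luciferase activity, read 30 min after One-Glo addition at room temperature, from human hepatoma cells bearing a dioxin response element–CYP1A2 promoter reporter and exposed to compound for 24 hr at 37 C.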

In assay [15] the target is Peroxisome proliferator-activated receptor alpha (Homo sapiens) (UniProt Q07869). In words: qHTS assay for small molecule agonists of the peroxisome proliferator-activated receptor alpha (PPARalpha) signaling pathway (AID 651778; active = well fitted curve in the direction sought with a large enough effect; an effect the other way counts as inactive or inconclusive; also: potency is read from the fitted curve at half-maximal effect; as to max response: % of control where 0% means no effect). To be noted: PathHunter PPARalpha complementation, chemiluminescence, 6 h; max response: stronger effect = higher value. Summed up:
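Enzyme-fragment complementation assay in which ligand-bound PPARalpha translocates and forms an active enzyme that generates chemiluminescence. Cells were plated overnight, exposed to compound for 6 hr at 37 C, and then given detection reagent for 60 min at room temperature.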

The nature of assay [16]: qHTS assay for small molecule agonists of the antioxidant response element (ARE) signaling pathway measured by Nrf2-dependant transcriptional activity (AID 720636; active = well fitted curve in the direction sought with a large enough effect in the repeat runs; an effect the other way counts as inactive or inconclusive;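 also: HepG2 cells with an ARE-driven luciferase reporter; % of control where 0% means no effect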). A digest of the protocol:
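In HepG2 cells engineered with an Nrf2-responsive luciferase gene, ARE induction was quantified as luminescence after 16 hr compound treatment at 37 C.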

A short description of assay [17]: qHTS assay for small molecule agonists of the antioxidant response element (ARE) signaling pathway measured by Nrf2-dependant transcriptional activity - cell viability counter screen (AID 720653; active = well fitted curve in the direction sought with a large enough effect in the repeat runs; an effect the other way counts as inactive or inconclusive; also: % is scaled to controls: 0 for no effect and ±100 for the full control effect). As to conditions: ARE-bla HepG2 viability, CellTiter-Glo ATP luminescence, 16 h; max response: stronger effect = lower value. Summed up: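 ARE-bla HepG2 cells treated with compounds for 16 h at 37C; this counter screen measures viability as intracellular ATP by CellTiter-Glo luminescence after 30 min at room temperature.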

Assay [18] in a line: qHTS assay for cell viability of HEK293 cells (AID 743288; active = well fitted curve in the direction sought with a large enough effect; an effect the other way counts as inactive or inconclusive; also: % is scaled to controls: 0 for no effect and ±100 for the full control effect; nearly all actives have a fitted effect of over 50% in size). To be noted: ATP luminescence (CellTiter-Glo), 18 h; max response: stronger effect = lower value. A digest of the protocol:
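HEK293 parental, 2,000 cells/well; ≥5 h pre-incubation 37 C; pintool compound addition; 18 h, 37 C; CellTiter-Glo 30 min RT; luminescence read.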

A short description of assay [19]: qHTS assay for cell viability of the p53RE-bla HCT-116 cell line (AID 743292; active = well fitted curve in the direction sought with a large enough effect; an effect the other way counts as inactive or inconclusive; also: % is scaled to controls: 0 for no effect and ±100 for the full control effect; nearly all actives have a fitted effect of over 55% in size). Summed up:
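Intracellular ATP of p53RE-bla HCT-116 cells measured by luciferase luminescence following 16 h compound incubation at 37 C; DMSO-only wells served as vehicle controls.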

For assay [20], the target named is Nuclear receptor subfamily 1 group I member 2 (Rattus norvegicus) (UniProt Q9R1A7). Nature of the assay: qHTS assay for small molecule activators of the rat pregnane X receptor (rPXR) signaling pathway (AID 651751; call rule not given here; also: 0% is about no effect). To be noted: rPXR reporter cells, luciferase (One-Glo), 24 h.
Sequence of Nuclear receptor subfamily 1 group I member 2 (Rattus norvegicus) (Q9R1A7 whole entry, looked up): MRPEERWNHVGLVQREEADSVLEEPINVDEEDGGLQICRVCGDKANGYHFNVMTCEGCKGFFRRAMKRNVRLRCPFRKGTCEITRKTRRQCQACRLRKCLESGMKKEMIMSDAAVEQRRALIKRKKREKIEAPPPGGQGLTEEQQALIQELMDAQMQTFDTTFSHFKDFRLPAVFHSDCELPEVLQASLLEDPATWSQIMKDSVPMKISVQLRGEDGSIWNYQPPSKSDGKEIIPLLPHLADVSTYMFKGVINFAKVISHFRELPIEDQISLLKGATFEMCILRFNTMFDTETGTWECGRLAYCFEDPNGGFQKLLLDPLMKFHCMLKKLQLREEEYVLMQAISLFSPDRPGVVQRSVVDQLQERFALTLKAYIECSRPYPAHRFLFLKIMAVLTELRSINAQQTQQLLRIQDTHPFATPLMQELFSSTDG

Sequence of Peroxisome proliferator-activated receptor alpha (Homo sapiens) (Q07869 whole entry, looked up, the tested form may be a part): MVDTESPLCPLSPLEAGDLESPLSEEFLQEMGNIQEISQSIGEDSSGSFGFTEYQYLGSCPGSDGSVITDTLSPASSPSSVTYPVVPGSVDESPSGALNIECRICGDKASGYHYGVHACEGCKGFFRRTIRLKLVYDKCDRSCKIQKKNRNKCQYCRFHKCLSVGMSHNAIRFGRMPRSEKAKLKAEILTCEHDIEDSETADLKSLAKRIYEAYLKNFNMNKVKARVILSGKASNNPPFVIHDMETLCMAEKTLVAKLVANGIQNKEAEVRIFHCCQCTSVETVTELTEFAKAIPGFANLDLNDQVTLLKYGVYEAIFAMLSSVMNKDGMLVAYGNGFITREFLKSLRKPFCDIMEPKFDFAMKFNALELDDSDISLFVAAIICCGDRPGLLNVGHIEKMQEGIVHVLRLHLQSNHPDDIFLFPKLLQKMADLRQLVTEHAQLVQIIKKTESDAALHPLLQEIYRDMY
Sequence of Retinoic acid receptor RXR-alpha (Homo sapiens) (P19793 whole entry, looked up): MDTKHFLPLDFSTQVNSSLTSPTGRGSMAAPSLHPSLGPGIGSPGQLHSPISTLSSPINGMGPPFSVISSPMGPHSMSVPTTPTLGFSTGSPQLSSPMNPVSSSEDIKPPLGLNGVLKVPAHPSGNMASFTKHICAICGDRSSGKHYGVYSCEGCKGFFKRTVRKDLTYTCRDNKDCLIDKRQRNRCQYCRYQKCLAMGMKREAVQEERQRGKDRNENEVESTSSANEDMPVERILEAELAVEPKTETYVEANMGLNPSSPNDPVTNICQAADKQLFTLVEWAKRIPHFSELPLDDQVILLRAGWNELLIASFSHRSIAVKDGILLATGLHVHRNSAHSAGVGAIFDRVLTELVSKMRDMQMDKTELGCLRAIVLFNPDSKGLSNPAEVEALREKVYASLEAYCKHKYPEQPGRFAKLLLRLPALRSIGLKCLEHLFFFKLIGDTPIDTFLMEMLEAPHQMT
Sequence of Peroxisome proliferator-activated receptor delta (Homo sapiens) (Q03181 whole entry, looked up): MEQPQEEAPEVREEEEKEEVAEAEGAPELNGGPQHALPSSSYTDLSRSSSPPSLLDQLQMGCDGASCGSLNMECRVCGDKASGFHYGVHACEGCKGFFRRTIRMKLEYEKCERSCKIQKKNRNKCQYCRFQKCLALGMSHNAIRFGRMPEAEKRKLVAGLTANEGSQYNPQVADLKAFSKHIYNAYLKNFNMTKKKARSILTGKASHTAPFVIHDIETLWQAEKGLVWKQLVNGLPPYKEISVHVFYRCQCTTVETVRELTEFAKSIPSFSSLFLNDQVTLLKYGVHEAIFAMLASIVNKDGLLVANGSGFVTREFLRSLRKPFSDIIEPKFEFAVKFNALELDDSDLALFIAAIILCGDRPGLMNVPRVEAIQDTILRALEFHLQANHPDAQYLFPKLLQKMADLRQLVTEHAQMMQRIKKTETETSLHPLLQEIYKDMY
Sequence of Glucocorticoid receptor (Homo sapiens) (P04150 whole entry, looked up): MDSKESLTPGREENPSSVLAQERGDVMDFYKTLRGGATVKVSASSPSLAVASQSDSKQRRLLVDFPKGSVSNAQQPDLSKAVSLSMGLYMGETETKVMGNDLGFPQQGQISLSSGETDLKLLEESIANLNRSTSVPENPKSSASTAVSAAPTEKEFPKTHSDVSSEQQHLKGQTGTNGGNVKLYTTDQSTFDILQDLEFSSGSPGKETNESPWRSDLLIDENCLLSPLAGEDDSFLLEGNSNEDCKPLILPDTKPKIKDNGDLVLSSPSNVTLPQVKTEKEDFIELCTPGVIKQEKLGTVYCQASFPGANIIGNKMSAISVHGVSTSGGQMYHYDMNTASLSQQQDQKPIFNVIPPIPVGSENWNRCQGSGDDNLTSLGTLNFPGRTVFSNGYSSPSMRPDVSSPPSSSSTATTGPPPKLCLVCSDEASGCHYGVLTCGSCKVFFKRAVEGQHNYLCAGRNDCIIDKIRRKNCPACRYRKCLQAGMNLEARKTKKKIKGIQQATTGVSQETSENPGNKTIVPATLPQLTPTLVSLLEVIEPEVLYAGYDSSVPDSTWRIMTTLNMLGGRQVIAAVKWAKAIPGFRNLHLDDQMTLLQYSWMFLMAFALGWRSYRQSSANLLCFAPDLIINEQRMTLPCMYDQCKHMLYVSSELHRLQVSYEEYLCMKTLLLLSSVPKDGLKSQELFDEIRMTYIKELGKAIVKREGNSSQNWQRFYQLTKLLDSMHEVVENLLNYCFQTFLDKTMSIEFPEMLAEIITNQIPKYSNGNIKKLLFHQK
Sequence of Vitamin D3 receptor (Homo sapiens) (P11473 whole entry, looked up): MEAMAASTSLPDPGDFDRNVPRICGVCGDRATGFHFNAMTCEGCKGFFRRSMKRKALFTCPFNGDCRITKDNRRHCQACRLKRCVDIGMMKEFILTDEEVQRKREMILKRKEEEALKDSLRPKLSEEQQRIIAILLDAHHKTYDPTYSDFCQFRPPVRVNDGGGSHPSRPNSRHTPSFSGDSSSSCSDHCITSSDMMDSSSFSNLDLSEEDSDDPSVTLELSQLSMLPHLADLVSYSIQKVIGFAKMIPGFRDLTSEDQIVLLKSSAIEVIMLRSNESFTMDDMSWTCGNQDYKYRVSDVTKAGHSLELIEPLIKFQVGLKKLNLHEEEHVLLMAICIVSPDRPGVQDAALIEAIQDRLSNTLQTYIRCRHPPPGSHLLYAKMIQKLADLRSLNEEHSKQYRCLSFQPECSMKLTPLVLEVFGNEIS
Sequence of Bile acid receptor (Homo sapiens) (Q96RI1 whole entry, looked up): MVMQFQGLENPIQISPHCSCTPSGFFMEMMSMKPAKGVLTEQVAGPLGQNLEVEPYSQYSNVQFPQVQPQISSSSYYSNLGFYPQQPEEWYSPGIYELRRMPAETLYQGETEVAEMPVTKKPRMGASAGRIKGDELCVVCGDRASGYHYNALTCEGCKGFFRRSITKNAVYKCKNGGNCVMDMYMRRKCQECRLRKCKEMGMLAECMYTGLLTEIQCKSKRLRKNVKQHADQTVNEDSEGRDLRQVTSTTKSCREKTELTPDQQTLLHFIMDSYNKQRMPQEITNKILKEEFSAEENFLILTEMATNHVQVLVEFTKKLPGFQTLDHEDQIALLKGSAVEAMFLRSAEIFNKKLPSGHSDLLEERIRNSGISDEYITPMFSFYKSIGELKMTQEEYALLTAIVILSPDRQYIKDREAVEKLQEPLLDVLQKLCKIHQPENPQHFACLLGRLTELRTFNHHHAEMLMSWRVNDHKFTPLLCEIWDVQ

As for `CCC[CH2][Sn]([CH2]CCC)([CH2]CCC)[CH2]CCC`, the Potency result in assay [1], in assay [5], in assay [7], in assay [11], in assay [16] and in assay [19] was “inactive” each time. In addition, the activation in [2] was 3.44% (inactive); in assay [3], -2.61% (inactive); in [12] it was -3.46% (inactive); in assay [13], 1.03% (inactive); in assay [14], 0.926% (inactive). Further, the result in [4] and in assay [6] was inactive. The max response in [8] was 6.88%; in assay [9] it was 4.03% (inactive); in [15], -1.25% (inactive); in assay [17] it was 1.93% (inactive); in assay [18], -5.3% (inactive); in [20], 8.28% (inactive). In addition, the activity change % (negative = inhibition) in assay [10] is -9.45% (inactive).
Regarding `CC(Oc1cccc(Cl)c1)C(=O)O` (stereo not drawn), the Potency result in assay [1], in assay [5], in assay [7], in assay [11], in assay [16] and in assay [19] was “inactive” each time. Besides, the activation in assay [2] is 0.618% (inactive); in assay [3] it was -9.84% (inactive); in assay [12], 0.409% (inactive); in assay [14], -0.19% (inactive). The compound was called inactive in assay [4] and in assay [6]. The max response in assay [8] is -2.12%; in assay [9], -12.8% (inactive); in assay [15], -0.485% (inactive); in [17], -0.643% (inactive); in assay [20], -1.92% (inactive). Further, the activity change % (negative = inhibition) in assay [10] is 10.2% (inactive).
Regarding `Brc1ccc(Br)cc1`, the Potency entry in assay [1], in [5], in [7], in [16] and in [19] was “inactive” each time. Further, the activation in assay [2] is -2.5% (inactive); in assay [3], 1.41% (inactive); in [12], -8.84% (inactive); in assay [14], -0.254% (inactive). For the same compound, the result in [4] and in assay [6] was inactive. In addition, the max response was -5.87% in assay [8]; 9.56% (inactive) in assay [9]; -1.4% (inactive) in [15]; -4.46% (inactive) in assay [17]; -8.04% (inactive) in [18]; -2.46% (inactive) in assay [20].
On to `COC(=O)C(C)Oc1ccc(Oc2ccc(Cl)cc2Cl)cc1` (stereo not drawn), for which the Potency result in assay [1], in assay [7], in [16] and in assay [19] was “inactive” in each case. Further, the activation was -6.35% (inactive) in assay [2]; -5.37% (inactive) in assay [3]; -3.5% (inactive) in [12]; -0.397% (inactive) in assay [13]; -0.824% (inactive) in assay [14]. Besides, the call in assay [4] was inactive. The max response in [8] is -8.87%; in [9], -16.7% (inactive); in assay [17], -5.74% (inactive); in assay [18], -4.71% (inactive); in [20], -0.585% (inactive). In addition, the activity change % (negative = inhibition) in assay [10] was 8.67% (inactive).
For `N#Cc1cc(Br)c(O)c(Br)c1`, the Potency entry in assay [1], in assay [7] and in [19] was “inactive” throughout. The activation in assay [2] was 1.36% (inactive); in assay [3] it was 4.63% (inactive); in assay [12], 5.1% (inactive); in assay [13], -2.3% (inactive); in assay [14] it was 1.12% (inactive). Besides, the compound was called inactive in assay [4]. For the same compound, the max response was -9.47% in assay [8]; 1.7% (inactive) in assay [9]; -28.2% (inactive) in [17]; -7.19% (inactive) in [18]; -9.3% (inactive) in [20]. The activity change % (negative = inhibition) in [10] is 6.22% (inactive). The Potency in [11] was 61.1 µM (active); in [15], 25.1 µM (active).

Source of the values: PubChem BioAssay (NCATS).
